Measurements as given in PubChem BioAssay.
Values joined by “and” are separate entries in the source; they are usually repeats but may differ in a detail not shown here. Equal values may be shown once.

What was measured:
[1] = tested on: Botulinum neurotoxin type F light chain protease (Clostridium botulinum); test: Botulinum neurotoxin type F light chain protease inhibition, multiplex microsphere flow cytometry, validation set (AID 588459); conditions: multiplex microsphere protease substrate cleavage assay, at 10 µM, hits give high values
[2] = target: Botulinum neurotoxin type A (Clostridium botulinum) (UniProt P0DPI0); test: BoNT/A light chain protease inhibitors, biochemical, multiplex microsphere flow cytometry, validation set (AID 588460); conditions: at 10 µM, hits give high values
[3] = target: Lethal factor (Bacillus anthracis) (UniProt P15917); test: Lethal factor protease inhibitors, Bacillus anthracis, multiplex microsphere cleavage assay, validation set (AID 588461); conditions: flow cytometry, at 10 µM, hits give high values

Measured: inhibition

CN(C)CCOc1ccccc1Cc1ccccc1
inactive: [1] 19.8% | [2] 1.6% | [3] 3.4%

CC(=O)Oc1ccc2c(=O)c(Oc3ccccc3[N+](=O)[O-])coc2c1
inactive: [1] 0.2% | [2] -1.2% | [3] -6.2%

CC1(C)Oc2ccc(C#N)cc2[C@@H](N2CCCC2=O)[C@@H]1O
inactive: [1] 3% | [2] 0.5% | [3] 5.1%

Cc1ccc(S(=O)(=O)NC(C(=O)Oc2cc3oc(=O)cc(C)c3cc2Cl)C(C)C)cc1 (stereo unspecified)
inactive: [1] 0.5% | [2] 0.5% | [3] -3.2%

COc1ccc(C2=NOC(COc3ccc4c(C)cc(=O)oc4c3)C2)c(OC)c1 (stereo unspecified)
inactive: [1] -0.4% | [2] 1.7% | [3] 0%

CC(=O)NC1C(OCCOc2ccc(Cl)cc2Cl)OC(COC(C)=O)C(OC(C)=O)C1OC(C)=O (stereo unspecified)
inactive: [1] -1.5% | [2] -0.3% | [3] -0.7%

COCCn1c(/C=C/c2ccccc2)nc2ccccc21
inactive: [1] -1.2% | [2] 0% | [3] -3.4%

COc1ccc(S(=O)(=O)NCc2ccco2)c2ccccc12
inactive: [1] 4.7% | [2] 0.4% | [3] 1%

Cc1cccc(N2C(=O)C3C(c4ccccc4)OC4(C(=O)c5ccccc5C4=O)C3C2=O)c1 (stereo unspecified)
inactive: [1] 4.6% | [2] 1% | [3] -3.5%

Cc1oc2ccc(OC(=O)c3cccs3)cc2c1C(=O)OC(C)C
inactive: [1] -0.1% | [2] -1.1% | [3] 3.1%

CCN(CC)C(=O)c1sc(NC(=O)c2c(OC)cccc2OC)c(C#N)c1C
inactive: [1] 6% | [2] 2.1% | [3] 3.6%

O=C(Nc1ccc(C(=O)NC2CCCCC2)cc1)c1cccnc1
inactive: [1] 0.1% | [2] -1.5% | [3] -12.6%

CC[N+]1(CC)CC2=Cc3ccccc3CC2C1 (stereo unspecified)
inactive: [1] -1.1% | [2] 0% | [3] 3%

COc1ccc(OCc2cccc(C(=O)NN)c2)cc1
inactive: [1] 0.1% | [2] 1.2% | [3] -6.1%

Cc1ncc([N+](=O)[O-])n1CC(O)CCl (stereo unspecified)
inactive: [1] 3.5% | [2] -0.1% | [3] 2.5%

CCC(C)n1ncn(-c2ccc(N3CCN(c4ccc(OCC5COC(Cn6cncn6)(c6ccc(Cl)cc6Cl)O5)cc4)CC3)cc2)c1=O (stereo unspecified)
inactive: [1] 2.7% | [2] -0.4% | [3] 4.4%

Cc1ccc2c(c1)C(O)(CC(=O)/C=C/C=C/c1ccccc1)C(=O)N2 (stereo unspecified)
inactive: [1] -1.2% | [2] -0.9% | [3] -8.4%

O=C(NCCO)c1ccc(Cl)c(Cl)c1
inactive: [1] -0.2% | [2] -0.6% | [3] -2.2%

OCC1(CCOc2ccccc2)CCN(CCCn2cccn2)CC1
inactive: [1] -0.5% | [2] -1% | [3] -1.4%

CCOC(=O)C1C2C=CC3(CN(c4ccc(Cl)c(F)c4)C(=O)C13)O2 (stereo unspecified)
inactive: [1] 2.9% | [2] -2.3% | [3] 6.8%

CC(=O)C1=C(O)C(=O)N(Cc2cccnc2)C1c1ccc(C(C)C)cc1 (stereo unspecified)
inactive: [1] 3.2% | [2] 4.3% | [3] 7%

Cc1ccc(/C=N/NC(=O)C2(C)CC2(Br)Br)cc1 (stereo unspecified)
inactive: [1] 1.3% | [2] -0.4% | [3] -5.6%

CCC(=O)Nc1ccc(C(=O)N2CCN(C(=O)c3ccco3)CC2)cc1
inactive: [1] -2.6% | [2] -1.9% | [3] -2.7%

CN(C)CCOC(c1ccccc1)c1ccccc1
inactive: [1] -0.7% | [2] 0.3% | [3] -5%

CC(C)CC(NC(=O)c1cccc(Cl)c1)C(=O)O (stereo unspecified)
inactive: [1] -4.2% | [2] -2.6% | [3] 0.4%

Cc1[nH]c2ccccc2c1C(=O)CN1CCCC1
inactive: [1] 0.8% | [2] 0.2% | [3] -1.1%

COc1ccc(NC(=O)C2CCCN2C(=O)OC(C)(C)C)cc1 (stereo unspecified)
inactive: [1] 4.1% | [2] 0.9% | [3] -2.4%

CCC(C)NCCOc1ccc(C(C)(C)c2ccccc2)cc1 (stereo unspecified)
inactive: [1] -2% | [2] 0.7% | [3] -12.8%

CC(=O)NC(Cc1c[nH]c2ccccc12)C(=O)N/N=C/c1ccccc1 (stereo unspecified)
inactive: [1] -1.4% | [2] -0.1% | [3] -5.7%

Cc1ccc(NC(=O)CSc2nc(O)c(Cc3ccccc3)c(=O)n2-c2ccccc2)cc1
inactive: [1] -0.8% | [2] -0.6% | [3] 2%

COc1cccc(N2CC(O)=C(c3nc4ccccc4c(=O)[nH]3)C2=N)c1
inactive: [1] -2.2% | [2] -1.1% | [3] -6.2%

CC(=O)N1CCN2C(=O)C1CCCC(=O)c1cc(C(C)C)ccc12 (stereo unspecified)
inactive: [1] -1.6% | [2] -1.6% | [3] -5.3%

CC(=O)O[C@H]1CC[C@H]2[C@@H]3CCc4cc(O)ccc4[C@H]3CC[C@]12C
inactive: [1] -3.4% | [2] -0.9% | [3] -2.4%

Cc1ccc(C(=O)COC(=O)c2cnccn2)cc1[N+](=O)[O-]
inactive: [1] 2.8% | [2] -0.2% | [3] -5.2%

O=C(COc1ccc(F)cc1)OCCN1CCOCC1
inactive: [1] 1.8% | [2] -1% | [3] -5.2%

COC(=O)c1[nH]c(=O)c2ccccc2c1O
inactive: [1] 0.4% | [2] 0.2% | [3] -1.7%

Cc1ccc(Nc2ncccc2C(=O)O)cc1C
inactive: [1] 0.8% | [2] -0.2% | [3] -6.3%

CC[n+]1ccc2cc(OC)c(OC)cc2c1Cc1ccc(OC)c(OC)c1
inactive: [1] -0.2% | [2] 0.7% | [3] -0.5%

CN(C)c1cc(NC(=O)CN2CCOCC2)c2ccccc2n1
inactive: [1] 0% | [2] -1.5% | [3] -4.6%

Nc1ccc(N=Nc2ccccc2)c(N)n1
inactive: [1] -2% | [2] -0.2% | [3] -0.6%

COc1ccc(C(C)=O)c2c1OCCO2
inactive: [1] 2.3% | [2] -2.8% | [3] 0.8%

CCc1cc2c(=O)c(-c3ccc4c(c3)OCCO4)coc2c(CN2CCCCC2C)c1O (stereo unspecified)
inactive: [1] 2.5% | [2] 0.3% | [3] -1%

CCc1c(C(C)=O)oc2ccc3c(C)cc(=O)oc3c12
inactive: [1] -1.2% | [2] -2.4% | [3] -2.4%

CCCN(CCC)S(=O)(=O)c1ccc(C(=O)O)cc1
inactive: [1] 2.8% | [2] 1.1% | [3] 0%

NNC(=O)c1cc(O)c(O)c(O)c1
inactive: [1] -3.2% | [2] -1% | [3] -2.8%

Cc1nc(C(=O)Nc2ccccc2Cl)cc2c1[nH]c1ccccc12
inactive: [1] -0.3% | [2] -0.9% | [3] -4.5%

CC1(C)S[C@@H]2[C@H](NC(=O)[C@H](N)c3ccccc3)C(=O)N2[C@H]1C(=O)O
inactive: [1] 2.6% and -3.6% | [2] 2.2% and -0.7% | [3] 5% and -3%

COC1=CC(=O)CC(C)C12Oc1c(Cl)c(OC)cc(OC)c1C2=O (stereo unspecified)
inactive: [1] -0.7% | [2] -0.1% | [3] -1.8%

COC(=O)c1ccc(-c2ncc(-c3cccc4ccccc34)o2)cc1
inactive: [1] -1.4% | [2] -1.3% | [3] 4.9%

COc1ccc2c(c1)CC[C@@H]1[C@@H]2CC[C@]2(C)C(=O)CC[C@@H]12
inactive: [1] -4% | [2] -1.5% | [3] -5%

O=C1N[C@@H](Cc2cnc[nH]2)C(=O)N2CCC[C@@H]12
inactive: [1] 1.2% | [2] 0.3% | [3] -5.3%

CN(C)CCCN1c2ccccc2Sc2ccccc21
inactive: [1] -0.5% | [2] -0.5% | [3] -3.7%

CC(C)=CCCC(C)CN1CCC(N2CCC(C(=O)N3CCCC3)CC2)CC1 (stereo unspecified)
inactive: [1] 1.8% | [2] -0.4% | [3] -1.1%

Nc1ccc(C(=O)O)c(O)c1
inactive: [1] -4.5% and 1.6% | [2] -0.4% and -0.2% | [3] -12% and -5.3%

COc1ccc(N2C(=O)C3CCCN3C2=O)cc1 (stereo unspecified)
inactive: [1] 1.8% | [2] 0.4% | [3] -0.1%

CCOCC(=O)Nc1nc2ccccc2s1
inactive: [1] -2.1% | [2] 1.5% | [3] -0.2%

COc1cc(Cc2cnc(N)nc2N)cc(OC)c1OC
inactive: [1] 4.4% and 6.3% | [2] 0% and -0.2% | [3] -0.1% and 0.6%

Cc1ccccc1N1C(N)=NC(N)=NC1(C)C
inactive: [1] -1.5% | [2] -0.8% | [3] 6.8%

CC(C)CC(NC(=O)CNC(=O)C1O[C@@H]2OC(C)(C)O[C@@H]2[C@H]2OC(C)(C)O[C@@H]12)C(=O)O (stereo partly specified)
inactive: [1] 2.8% | [2] -2% | [3] 2.8%

CCOc1ccc2nc(S(N)(=O)=O)sc2c1
inactive: [1] 2% | [2] 0% | [3] 8.4%

O=C(NCCN1CCCCC1)c1c(O)c2ccccc2[nH]c1=O
inactive: [1] 3.5% | [2] 0.4% | [3] -3.9%

CC1(C)O[C@@H]2C[C@H]3[C@@H]4C[C@H](F)C5=CC(=O)C=C[C@]5(C)[C@@]4(F)[C@@H](O)C[C@]3(C)[C@]2(C(=O)CO)O1
inactive: [1] -0.5% | [2] 0.1% | [3] -6.8%
